Results on eight compounds are retold here after PubChem BioAssay (NCI).

This is part of a sample that, as a whole, favours compounds with a hit. Of some 83,000 tested, about 20% had one in any assay.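 Treatment: one concentration, 48 hours, 96-well format. Scoring: percent growth, with anything below 10 considered active.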 Values without a mark were called inactive. Calls of active or inactive are those of the source.

Some test systems named below: DU-145 prostate; K-562 leukemia; MALME-3M melanoma; MDA-MB-231 breast; RXF 393 renal; SF-268 CNS; SF-295 CNS; SF-539 CNS; UACC-257 melanoma; M14 melanoma; HCT-15 colon; HT29 colon; SNB-75 CNS; SNB-19 CNS; U251 CNS; PC-3 prostate; SK-MEL-5 melanoma; UACC-62 melanoma; LOX IMVI melanoma; SK-MEL-28 melanoma.
Holding throughout (experiment): NCI-60 one-dose screen, 48 h (100 = growth as untreated, 0 = no growth, -100 = all killed)
What all share (conditions): 10 µM unless noted

As to `O=C(NCCNc1cc(-c2cn(-c3ccccc3)nc2-c2cccc(O)c2)ccn1)Nc1ccccc1`, the growth with DU-145 prostate was 92.8%; in the experiment on K-562 leukemia, 35.4%; in the experiment with MALME-3M melanoma, 92.3%; with MDA-MB-231 breast it was 57.1%; in the experiment with RXF 393 renal, 89.5%; with SF-268 CNS, 81.3%. Moreover, the growth is 75.8% in the experiment on SF-295 CNS; 89.5% in the experiment with SF-539 CNS; 58.7% in the experiment with UACC-257 melanoma; 72.2% in the experiment with M14 melanoma; 62.7% with HCT-15 colon; 27.3% in the experiment on HT29 colon. For the same compound, the growth is 66.2% with SNB-75 CNS; 82.4% in the experiment with SNB-19 CNS; 56.4% in the experiment with U251 CNS; 45.7% in the experiment with PC-3 prostate; 63.9% in the experiment on SK-MEL-5 melanoma; 70% with UACC-62 melanoma. Also, the growth with LOX IMVI melanoma is 82.5%; with SK-MEL-28 melanoma it was 103%.
Turning to `COc1ccccc1N1C(=O)/C(=C/C2=Cc3ccccc3OC2)SC1=S`, the growth in the experiment on DU-145 prostate is 100%; in the experiment on K-562 leukemia, 75%; in the experiment with MALME-3M melanoma, 92.9%; with MDA-MB-231 breast it was 88.1%; in the experiment with RXF 393 renal, 103%; with SF-268 CNS, 109%. In addition, the growth was 91.5% in the experiment on SF-295 CNS; 103% with SF-539 CNS; 100% with UACC-257 melanoma; 98.2% with M14 melanoma; 65.3% with HCT-15 colon; 99.6% in the experiment with HT29 colon. Besides, the growth with SNB-75 CNS was 97.8%; with SNB-19 CNS, 91.1%; in the experiment with U251 CNS, 95.7%; in the experiment on PC-3 prostate, 77.1%; in the experiment with SK-MEL-5 melanoma, 97.7%; in the experiment on UACC-62 melanoma, 86%. The growth is 105% with LOX IMVI melanoma and 92.8% in the experiment on SK-MEL-28 melanoma.
Take `CC(=O)c1ccc(NCC(=O)Nc2ccccn2)cc1`: the growth was 107% with DU-145 prostate; 95.6% in the experiment with K-562 leukemia; 97.6% with MALME-3M melanoma; 94.1% in the experiment on MDA-MB-231 breast; 117% in the experiment with RXF 393 renal; 97.1% in the experiment on SF-268 CNS. For the same compound, the growth in the experiment on SF-295 CNS was 109%; in the experiment on SF-539 CNS it was 106%; in the experiment on UACC-257 melanoma, 106%; in the experiment on M14 melanoma it was 106%; in the experiment on HCT-15 colon, 109%; in the experiment with HT29 colon it was 109%. Besides, the growth with SNB-75 CNS was 92.7%; in the experiment with SNB-19 CNS it was 100%; in the experiment with U251 CNS it was 102%; in the experiment on PC-3 prostate, 96.4%; in the experiment on SK-MEL-5 melanoma, 99.9%; with UACC-62 melanoma, 97%. Moreover, the growth with LOX IMVI melanoma was 101%; with SK-MEL-28 melanoma it was 115%.
As for `COc1cc(C(=O)c2cc(C)c3[nH]c4ccc(Cl)cc4c3c2C)cc(OC)c1OC`, the growth in the experiment on DU-145 prostate was -19.7% (active); in the experiment on K-562 leukemia it was 13.6%; with MALME-3M melanoma, 27.9%; in the experiment with MDA-MB-231 breast it was 22.1%; in the experiment with RXF 393 renal, 36.6%; in the experiment on SF-268 CNS it was 25.5%. Besides, the growth in the experiment on SF-295 CNS is 4.51% (active); with SF-539 CNS, -10.1% (active); with UACC-257 melanoma, 68%; in the experiment on M14 melanoma, 17.5%; in the experiment on HCT-15 colon, 7.42% (active); in the experiment with HT29 colon, 18.6%. The growth in the experiment on SNB-75 CNS was 22.9%; in the experiment with SNB-19 CNS it was 35.6%; in the experiment with U251 CNS, 20%; in the experiment with PC-3 prostate, 27.3%; with SK-MEL-5 melanoma, -55.8% (active); in the experiment on UACC-62 melanoma it was 42.6%. Also, the values for the growth with LOX IMVI melanoma and with SK-MEL-28 melanoma were 8.56% (active) and 53.6%, respectively.
On to `CC/C=C\CCC/C=C1/C(=O)C=C[C@@H]1C/C=C\CCCC(=O)O`, for which the growth in the experiment with DU-145 prostate is 83.9%; in the experiment on K-562 leukemia it was 7.87% (active); with MALME-3M melanoma, 92%; in the experiment with MDA-MB-231 breast it was 44.1%; in the experiment with RXF 393 renal it was 108%; in the experiment on SF-268 CNS it was 89%. Also, the growth with SF-295 CNS is 82.9%; with SF-539 CNS, 103%; in the experiment with UACC-257 melanoma, 72.3%; in the experiment on M14 melanoma it was 54.6%; with HCT-15 colon it was 53.7%; with HT29 colon it was 31.9%. In addition, the growth in the experiment on SNB-75 CNS is 86.5%; in the experiment on SNB-19 CNS, 69.2%; in the experiment with U251 CNS it was 39.8%; in the experiment with PC-3 prostate it was 57.6%; in the experiment with SK-MEL-5 melanoma it was 16.9%; with UACC-62 melanoma it was 15.6%. Also, the values for the growth in the experiment on LOX IMVI melanoma and in the experiment on SK-MEL-28 melanoma were 0.644% (active) and 87.1%, respectively.
For `COc1ccc2c(c1)[nH]c(=O)c1c3cccnc3cn21`, the growth is 9.39% (active) in the experiment on DU-145 prostate; 17.4% in the experiment with K-562 leukemia; 62.6% in the experiment with MALME-3M melanoma; 28.9% with MDA-MB-231 breast; 37% in the experiment with RXF 393 renal; 27.3% in the experiment on SF-268 CNS. For the same compound, the growth in the experiment on SF-295 CNS is -6.51% (active); with SF-539 CNS, 8.85% (active); with UACC-257 melanoma, 64.5%; in the experiment with M14 melanoma it was 16.2%; in the experiment on HCT-15 colon, 13.7%; with HT29 colon, 8.6% (active). Moreover, the growth with SNB-75 CNS is 40.5%; in the experiment on SNB-19 CNS it was 32.7%; with U251 CNS, 15.6%; with PC-3 prostate, 22%; in the experiment with SK-MEL-5 melanoma, -33.6% (active); in the experiment on UACC-62 melanoma, 16.5%. For the same compound, the growth was 33.1% in the experiment on LOX IMVI melanoma and 70.8% with SK-MEL-28 melanoma.
As to `Cc1cc(C(=O)c2ccccc2)c(C)c2c1[nH]c1ccc(Cl)cc12`, the growth is 1.86% (active) in the experiment on DU-145 prostate; 11.9% in the experiment with K-562 leukemia; 33.7% with MALME-3M melanoma; 30.6% in the experiment with MDA-MB-231 breast; 18.9% with RXF 393 renal; 22.8% in the experiment on SF-268 CNS. Moreover, the growth in the experiment on SF-295 CNS was 6.92% (active); in the experiment with SF-539 CNS, -14.9% (active); in the experiment on UACC-257 melanoma, 66.1%; in the experiment with M14 melanoma, 19.6%; with HCT-15 colon, 7.78% (active); in the experiment on HT29 colon, 5.31% (active). Also, the growth in the experiment on SNB-75 CNS was -10.1% (active); in the experiment on SNB-19 CNS it was 52.3%; in the experiment on U251 CNS it was 20.8%; with PC-3 prostate, 23.8%; in the experiment with SK-MEL-5 melanoma it was 2.39% (active); with UACC-62 melanoma, 54.9%. For the same compound, the growth with LOX IMVI melanoma was 10.2%; with SK-MEL-28 melanoma, 59.1%.
In the case of `CCCCOc1nc2ccccc2cc1C1CNC(=O)c2ccccc2N1` (stereo not given), the growth in the experiment on DU-145 prostate was 10.7%; in the experiment on K-562 leukemia, 12.8%; in the experiment with MALME-3M melanoma it was 45.6%; with MDA-MB-231 breast, 47.5%; with RXF 393 renal it was -14.3% (active); in the experiment on SF-268 CNS, 43.6%. The growth with SF-295 CNS is -5.68% (active); in the experiment on SF-539 CNS, -25.5% (active); in the experiment on UACC-257 melanoma it was 57.2%; in the experiment with M14 melanoma it was -23.1% (active); in the experiment with HCT-15 colon, 15.3%; with HT29 colon, 0.868% (active). For the same compound, the growth in the experiment on SNB-75 CNS was 3.14% (active); with SNB-19 CNS, 33.4%; in the experiment on U251 CNS, 18.6%; in the experiment with PC-3 prostate, 24.7%; in the experiment with SK-MEL-5 melanoma, 15.6%; with UACC-62 melanoma, 32.6%. The growth in the experiment with LOX IMVI melanoma is 27.1%; with SK-MEL-28 melanoma, 45.8%.
